Only some compounds are listed: those with a hit (about 2.3% of all), similar ones and a draw of the others.
M1 ag: activates human CHRM1 receptor. P11229. CHO-K1 hM1, Fluo-8 calcium fluorescence, agonist mode; 0% DMSO, 100% acetylcholine EC100. activation, % at 3 µM. 0.33% of 360,000 active;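 active means activation above the run's mean compound activation plus 3 SD, cut at about 16% in these data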;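 further: peak over basal fluorescence ratio within a 140 s kinetic read after compound addition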
Target sequence (P11229 whole entry, looked up): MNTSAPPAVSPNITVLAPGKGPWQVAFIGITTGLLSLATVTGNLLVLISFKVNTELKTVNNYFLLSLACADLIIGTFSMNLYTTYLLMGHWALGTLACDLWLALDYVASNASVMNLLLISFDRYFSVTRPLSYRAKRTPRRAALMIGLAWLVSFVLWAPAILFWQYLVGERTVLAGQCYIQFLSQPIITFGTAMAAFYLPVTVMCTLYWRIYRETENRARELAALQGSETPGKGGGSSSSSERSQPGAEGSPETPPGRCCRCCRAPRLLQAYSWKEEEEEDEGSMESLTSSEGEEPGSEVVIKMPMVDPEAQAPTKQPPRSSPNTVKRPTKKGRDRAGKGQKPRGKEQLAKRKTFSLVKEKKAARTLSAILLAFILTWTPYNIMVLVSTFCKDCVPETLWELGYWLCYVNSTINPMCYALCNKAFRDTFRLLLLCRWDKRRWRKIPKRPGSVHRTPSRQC
M1 PAM parental: counter-screen for M1 PAMs: effect in parental CHO-K1 cells | ATP EC20, Fluo-8 calcium fluorescence; 0% at ATP EC20, 100% at ATP max | activation, % at 3 µM | 0.02% of 360,000 active | AID 602247;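 active means activation above the run cutoff, the mean activation of all test compounds plus 3 SD, cut at about 40% in these data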;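 further: peak over basal fluorescence ratio in a 140 s read after ATP addition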
CHO-K1 Ca ag: counter-screen for M1 agonists: effect in parental CHO-K1 cells; Fluo-8 calcium fluorescence; scaled to maximal ATP response, vehicle zero; activation, % at 3 µM; 0.48% of 360,000 active; AID 602248; in the data active means activation above about 15%;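 further: untransfected CHO-K1 host cells lacking M1 receptor as counterscreen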
CHO-K1 Ca antag: counter-screen for M1 antagonists: effect in parental CHO-K1 cells | ATP-induced calcium, Fluo-8 fluorescence | inhibition, % at 3 µM | 0.6% of 360,000 active | AID 602250;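 active means inhibition above a per-plate cutoff, the plate's mean sample inhibition plus 3 SD, cut at about 24% in these data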;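 further: 0% = DMSO plus EC80 ATP and 100% = DMSO alone without ATP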
M1 antag: human CHRM1 antagonism; P11229; CHO-K1 hM1, Fluo-8 calcium fluorescence, ACh EC80 antagonist; inhibition, % at 3 µM; 1.3% of 360,000 active; AID 588852;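 active means percent inhibition above its own plate's cutoff, namely the mean of that plate's compound wells plus 3 SD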;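 further: peak over basal fluorescence ratio during 140 s after agonist addition; 0% = ACh EC80 plus DMSO and 100% = DMSO alone without agonist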
CHRM1 PAM: positive allosteric modulators of human M1 muscarinic receptor; CHO-K1 hM1, Fluo-8 calcium fluorescence, ACh EC20; 0% = ACh EC20, 100% = maximal ACh; 0.088% of 360,000 active; activation, % at 3 µM; P11229; in the data active means activation above about 19%, passing the limit was not always enough
* marks the source's active call; other numbers are inactive results.

For COc1ccc(C(=O)N/N=C/c2ccc3cccc(OCc4ccccc4)c3n2)cc1 the results were M1 ag 1, M1 PAM parental 25, CHO-K1 Ca ag 4, CHO-K1 Ca antag 4, M1 antag 31* and CHRM1 PAM -8.
Screening COc1ccc(S(=O)(=O)N2CCCCC2)cc1NC(=O)CN(Cc1ccco1)Cc1ccco1 returned M1 ag 7, M1 PAM parental -2, CHO-K1 Ca ag 10, CHO-K1 Ca antag 3, M1 antag 44* and CHRM1 PAM -20.
Screening CC(=O)c1ccc(N2CCN(C(=O)c3cccs3)CC2)c(F)c1 returned M1 ag -2, M1 PAM parental 12, CHO-K1 Ca ag 6, CHO-K1 Ca antag -7, M1 antag -18 and CHRM1 PAM 11.
O=C1C2CCCCN2C(=O)N1CCCCN1CCN(c2ccc([N+](=O)[O-])cc2)CC1 (stereo not given) was read as M1 ag -3, M1 PAM parental 14, CHO-K1 Ca ag 16*, CHO-K1 Ca antag 4, M1 antag 1 and CHRM1 PAM 1.
For O=C(Nc1cccc(Br)c1)c1ccc(Cl)c(S(=O)(=O)N2CCOCC2)c1 the results were M1 ag 1, M1 PAM parental -13, CHO-K1 Ca ag 14, CHO-K1 Ca antag 5, M1 antag 43* and CHRM1 PAM -28.
`Cc1nc(NC(=O)COC(=O)CCc2ccccc2)c(Cl)cc1Cl` gave M1 ag 2, M1 PAM parental -8, CHO-K1 Ca ag -1, CHO-K1 Ca antag -2, M1 antag -14 and CHRM1 PAM 25*.
Oc1ccc(CCNc2ncnc3ccc(Cl)cc23)cc1 was read as M1 ag 7, M1 PAM parental 0, CHO-K1 Ca ag 16*, CHO-K1 Ca antag 8, M1 antag 35 and CHRM1 PAM -22.
Screening Nc1ncnc2c1ncn2C1C=C(CO)C(O)C1O (stereo not given) returned M1 ag 0, M1 PAM parental 10, CHO-K1 Ca ag 1, CHO-K1 Ca antag -12, M1 antag -8 and CHRM1 PAM 5.
Screening CN(CC(=O)Nc1ccc(Cl)c(Cl)c1)CC(=O)N1CCCCCC1 returned M1 ag -6, M1 PAM parental -3, CHO-K1 Ca ag 3, CHO-K1 Ca antag 11, M1 antag 71* and CHRM1 PAM -29.
`CN(C)CCNc1nc2sc3c(c2c(=O)n1Cc1ccccc1)CCCCC3` gave M1 ag -11, M1 PAM parental 4, CHO-K1 Ca ag 13, CHO-K1 Ca antag 12, M1 antag 73* and CHRM1 PAM -30.
`COc1ccc(C(=O)Nc2ccc(C)cn2)cc1S(=O)(=O)N1CCCc2ccccc21` gave M1 ag -4, M1 PAM parental -29, CHO-K1 Ca ag 1, CHO-K1 Ca antag 16, M1 antag 23* and CHRM1 PAM -13.
For CC(=O)Nc1ccc(OS(=O)(=O)c2cc(Cl)ccc2C)cc1 the results were M1 ag -1, M1 PAM parental 14, CHO-K1 Ca ag 7, CHO-K1 Ca antag -13, M1 antag -5 and CHRM1 PAM 3.
O=C(C1CCC(CNS(=O)(=O)c2cccc3nsnc23)CC1)N1CC=C(c2ccccc2)CC1 (stereo not given) was read as M1 ag -2, M1 PAM parental -10, CHO-K1 Ca ag 1, CHO-K1 Ca antag 26*, M1 antag 23 and CHRM1 PAM -6.
CN(C)CCCN(C(=O)c1ccco1)c1nc2c(F)cc(F)cc2s1 was read as M1 ag 7, M1 PAM parental -10, CHO-K1 Ca ag 1, CHO-K1 Ca antag -11, M1 antag 3 and CHRM1 PAM 2.
Screening CCOc1ccc(NC(=O)CN(C)C(=O)c2ccc3c(c2)S(=O)(=O)N=C2CCCCCN23)cc1OCC returned M1 ag -5, M1 PAM parental 12, CHO-K1 Ca ag 0, CHO-K1 Ca antag -12, M1 antag -4 and CHRM1 PAM 3.
Screening Cc1cc(CN(C)C(=O)C2CCC(=O)N(CCc3cccc(F)c3)C2)on1 (stereo not given) returned M1 ag -2, M1 PAM parental 5, CHO-K1 Ca ag 1, CHO-K1 Ca antag -10, M1 antag -7 and CHRM1 PAM 5.
Screening OC(COC(c1ccccc1)c1ccccc1)CN1CCN(c2cccc(Cl)c2)CC1 (stereo not given) returned M1 ag -11, M1 PAM parental 11, CHO-K1 Ca ag 1, CHO-K1 Ca antag -12, M1 antag 13 and CHRM1 PAM -21.
For CN(Cc1ccccc1)C(=O)c1cccc(NC(=O)Cc2cccc([N+](=O)[O-])c2)c1 the results were M1 ag -12, M1 PAM parental -5, CHO-K1 Ca ag 9, CHO-K1 Ca antag -10, M1 antag 33* and CHRM1 PAM -26.
CC(NC(=O)COC(=O)c1ccccc1O)c1ccccc1 (stereo not given) was read as M1 ag 1, M1 PAM parental 4, CHO-K1 Ca ag 1, CHO-K1 Ca antag -2, M1 antag -14 and CHRM1 PAM 10.
For Cc1cnc(C(=O)OCc2csc(CC(=O)Nc3ccccc3C)n2)cn1 the results were M1 ag 0, M1 PAM parental 17, CHO-K1 Ca ag -1, CHO-K1 Ca antag -11, M1 antag -15 and CHRM1 PAM 12.
For O=C(CC1Nc2ccccc2NC1=O)Nc1ccc2c(c1)OCO2 (stereo not given) the results were M1 ag -6, M1 PAM parental -18, CHO-K1 Ca ag 0, CHO-K1 Ca antag 28*, M1 antag 5 and CHRM1 PAM -6.
`CC(C)(O)C#Cc1ccc(CN2CCN(C3CCCCC3)C(CCO)C2)s1` (stereo not given) gave M1 ag -13, M1 PAM parental 17, CHO-K1 Ca ag 0, CHO-K1 Ca antag -12, M1 antag 18 and CHRM1 PAM -28.
Screening COc1ccc(Br)cc1/C(C)=N/NC1=NCCN1 returned M1 ag 68*, M1 PAM parental -4, CHO-K1 Ca ag 6, CHO-K1 Ca antag 9, M1 antag 79* and CHRM1 PAM -14.
COCCN(C(=S)Nc1cc(C)cc(C)c1)C(C)c1ccco1 (stereo not given) was read as M1 ag -3, M1 PAM parental 19, CHO-K1 Ca ag 1, CHO-K1 Ca antag -11, M1 antag 0 and CHRM1 PAM 26*.
`Cc1ccccc1CNC(=O)CN(c1ccccc1Cl)S(C)(=O)=O` gave M1 ag -7, M1 PAM parental 8, CHO-K1 Ca ag 1, CHO-K1 Ca antag -2, M1 antag -3 and CHRM1 PAM 0.
Screening Nc1ncnc2c1ncn2[C@@H]1O[C@H](CNCc2ccccc2OC2OC(CO)C(O)C(O)C2O)[C@@H](O)[C@H]1O (stereo not given in full) returned M1 ag 0, M1 PAM parental -4, CHO-K1 Ca ag 0, CHO-K1 Ca antag -12, M1 antag -11 and CHRM1 PAM 8.

From PubChem
